The results in this text go back to the supplement of paper PMC3334620.

Whole data set: some 33,000 sequences, median “E-score (-0.5 to 0.5)” near -0.016, cut for the highest 2% near 0.32. Many of the other results were omitted from the sample, so the highest values are more common in it than they were.

The assay concerns the target T1, Stp1 (UniProt B3LFK1).
T1 sequence: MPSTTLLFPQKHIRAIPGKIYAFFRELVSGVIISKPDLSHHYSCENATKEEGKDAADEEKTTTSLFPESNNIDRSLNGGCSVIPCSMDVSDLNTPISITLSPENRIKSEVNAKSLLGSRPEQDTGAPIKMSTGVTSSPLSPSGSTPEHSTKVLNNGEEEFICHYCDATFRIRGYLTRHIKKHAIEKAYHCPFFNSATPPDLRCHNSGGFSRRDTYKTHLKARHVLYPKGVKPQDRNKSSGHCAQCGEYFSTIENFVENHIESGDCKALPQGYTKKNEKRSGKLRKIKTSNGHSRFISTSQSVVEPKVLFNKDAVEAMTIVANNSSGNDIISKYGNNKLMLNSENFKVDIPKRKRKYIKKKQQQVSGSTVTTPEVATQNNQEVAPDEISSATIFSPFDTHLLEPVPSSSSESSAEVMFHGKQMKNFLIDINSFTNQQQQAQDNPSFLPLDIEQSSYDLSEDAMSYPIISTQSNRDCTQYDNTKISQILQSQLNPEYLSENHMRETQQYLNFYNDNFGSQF
The experiment in a line: PBM E-score (8-mer binding enrichment) (E-score (-0.5 to 0.5)); higher = stronger / more preferred TF binding. As to conditions: protein concentration: 200 nM; construct: GST-full length. How it is done:
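Universal 'all 10-mer' protein binding microarrays (Agilent AMADID 015681) probed with GST-tagged S. cerevisiae TFs (full-length or DBD) made by in vitro transcription/translation (PURExpress), about 100-200 nM. Bound TF was detected with fluorescent anti-GST. Each ungapped 8-mer (which stands for itself and its reverse complement) is scored by the PBM enrichment score (E-score), a modified Wilcoxon-Mann-Whitney statistic from -0.5 to +0.5, computed with the Universal PBM Analysis Suite. Scale: above 0.35 generally sequence-specific binding.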
Consider CGCCGCGA, for which the “PBM E-score” value was determined as 0.379.
With CCGCCGGC, the “PBM E-score” value is 0.165.
CAGCGCGC: the “PBM E-score” value came to -0.00184.
As for CTGCCGGA, the figure is 0.02; as for GCCGTCCC, 0.378.
As for GGAAACTA, the “PBM E-score” value came out at -0.133.
On to CAACGGAA, for which the “PBM E-score” value was 0.123.
The result for CATAAGGG reads -0.0274; that for ACTACGGC, 0.359.
On to ATTGATTC, for which the “PBM E-score” value was found to be 0.265.
As for AGCACTAA, the figure is 0.132.
As for CATGCGGA, the figure is 0.156.
The result for GCTGCCCC reads -0.0352.
As for CTTGCTCC, the “PBM E-score” value is -0.0209.
The result for TCCGAAAA reads -0.159.
As to CGCTTGGC, the “PBM E-score” value turned out to be 0.0526.
The result for AGGCATTC reads 0.106; that for AACCATTA, 0.123.
As for CGAGCGGC, the figure is 0.416; as for ATGCGGGC, 0.0547.
The result for ATGATGCG reads 0.148.
As for GCGTACGC, the “PBM E-score” value is -0.0472.
As for CCTCTACC, the figure is -0.24.
The result for ATCTTTGC reads 0.262.
The result for CCATATGG reads 0.0408.
CCTAGCTC: the “PBM E-score” value was -0.268.
As for GTCGTCAC, the “PBM E-score” value was -0.0794.
As for CCGTCATA, the figure is 0.0738; as for ACCTAGCC, -0.186.
Take AGTAGTCG: the “PBM E-score” value was -0.0173.
As for CAACGCCG, the figure is 0.391; as for CGGCGCCG, 0.484.
The result for AGCCGCAG reads 0.258; that for AAAAGCCT, -0.0406.
As for AAAGCAAC, the figure is 0.0791.
As for CCTCCATA, the “PBM E-score” value is 0.0205.
The result for AAGCGCCA reads 0.0796; that for ATATCTAA, 0.0738.
The result for CGAGCCGA reads 0.124; that for ACCGTTCC, 0.15.
As for AACTATCG, the figure is -0.203; as for CCGCCCCG, 0.273; as for CATTAAAA, 0.245.
As for ACGTGCCT, the “PBM E-score” value amounted to 0.278.
With AATGCCGC, the “PBM E-score” value worked out at 0.465.
The result for CTGGCACA reads -0.187; that for CGTGTGGA, 0.016; that for AACGCCCA, 0.122.
As for GGGCCGCA, the figure is 0.285; as for CTCATCTC, 0.0521.
Regarding GACCTTTA, the “PBM E-score” value turned out to be -0.0597.
GCGTACAA: the “PBM E-score” value was 0.167.
The result for AGCGGCAA reads 0.321; that for ACTATTCC, 0.0191; that for CCTTAACC, -0.221.
As for AGGGCGTC, the figure is 0.131; as for CAGAGTCG, -0.204.
The result for GACGCGCC reads 0.348; that for ATGCCGTG, 0.484.
Turning to CCGTGCAA, the “PBM E-score” value was 0.325.
The result for AGACATTG reads -0.194; that for GGCGTTTA, 0.337.
As for GCCGCGGC, the figure is 0.474; as for CAACGCAC, 0.0556.
As for CCACGTGC, the figure is 0.215; as for CCCGCTCC, -0.241; as for GCGGCGGA, 0.358.
For the sequence AAACCTCA, the “PBM E-score” value is -0.0665.
As for AGAGCGGC, the figure is 0.307; as for AGGGCGAG, -0.12.
For the sequence ATTGGTGA, the “PBM E-score” value was -0.0777.
As for ATGTGGCG, the figure is 0.322.
As for GAGCCATA, the figure is 0.0155; as for CTGCAGGC, -0.372.
As for AAAAGAAC, the figure is 0.0475; as for GTAGGTCA, -0.249.
With ACACGCCA, the “PBM E-score” value amounted to 0.0386.
GTGCCTGA: the “PBM E-score” value came to -0.105.
As for CAGCGCGA, the “PBM E-score” value was -0.0618.
The result for ACGGCTGA reads 0.147.
The result for AAGGCAAC reads 0.274; that for TCATCCGA, 0.0548; that for GCGGCTAC, 0.305.
The result for GCAACTAA reads 0.263.
Take CAGGGGCA: the “PBM E-score” value was -0.0911.
As for CATTATGG, the figure is -0.177.
The result for ACCGCGCA reads 0.0261; that for GGCACGCA, 0.288.
As for CATGTGGG, the figure is -0.144.
